Test results reported in PubChem BioAssay (NCI).
Compounds without any hit were thinned out: in the full panel of roughly 83,000, 20% have a hit.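 Assay: single dose, 48 h. Readout: percent growth (0 = no net growth; negative = cell death). Active: <10.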 Values without a mark were called inactive. Calls of active or inactive are those of the source.

How the values were obtained:
Assay in all cases: NCI-60 one-dose screen, 48 h (100 = growth as untreated, 0 = no growth, -100 = all killed)
Conditions in all cases: 10 µM unless noted
[1] = test system: NCI-H23 lung
[2] = test system: NCI-H226 lung
[3] = test system: NCI-H322M lung
[4] = test system: HOP-62 NSCLC
[5] = test system: NCI-H460 lung
[6] = test system: NCI-H522 lung
[7] = test system: A549/ATCC NSCLC
[8] = test system: 786-0 renal
[9] = test system: COLO 205 colon
[10] = test system: DU-145 prostate
[11] = test system: K-562 leukemia
[12] = test system: MALME-3M melanoma
[13] = test system: MDA-MB-231 breast
[14] = test system: RXF 393 renal
[15] = test system: SF-268 CNS
[16] = test system: SF-295 CNS
[17] = test system: SF-539 CNS
[18] = test system: UACC-257 melanoma
[19] = test system: M14 melanoma
[20] = test system: HCT-15 colon

Compound	growth [1]	growth [2]	growth [3]	growth [4]	growth [5]	growth [6]	growth [7]	growth [8]	growth [9]	growth [10]	growth [11]	growth [12]	growth [13]	growth [14]	growth [15]	growth [16]	growth [17]	growth [18]	growth [19]	growth [20]
O=c1ccn(C2OC(CO)C(O)C2F)c(=O)[nH]1 (stereo not given)	90.5%	101%	117%	103%	113%	109%	109%	99.2%	128%	119%	117%	116%	117%	132%	111%	105%	103%	114%	108%	112%
O=C(Nc1ccc(Nc2ccncc2)cc1)c1ccc(Nc2ccnc3ccc([N+](=O)[O-])cc23)cc1[N+](=O)[O-]	83%	103%	89.5%	127%	44.9%	43.2%	35.2%	50.1%	122%	56.8%	107%	-49.8% (active)	94.9%	35.9%	-11.6% (active)	19.4%	53.3%	70.9%	92.7%	86.7%
O=C1OCC/C1=C\OCCCO/C=C1\CCOC1=O	102%	103%	100%	122%	107%	98.3%	98.7%	102%	141%	115%	107%	95.2%	107%	117%	109%	106%	105%	106%	110%	98.1%
CSC1=Nc2c(c(C)c(-c3ccccc3)n2CCCN2CCCCC2)C2=NC(=O)C[C@H](C)N12	63.1%	68.9%	62.1%	81.6%	38.3%	35.5%	32.2%	80.1%	-87% (active)	47.6%	11.6%	56.5%	69.6%	56.4%	66.2%	38.9%	79%	41.3%	59.8%	81.2%
Clc1nc(Cl)c2ncn(-c3ccccc3)c2n1	99.9%	93.4%	76.8%	99.4%	89.2%	-68.9% (active)	95.3%	88.5%	80.9%	36.7%	36.2%	48.4%	63.1%	56.1%	68.8%	106%	85.2%	67%	35.6%	44.8%
N#Cc1ccc(NC(=O)Nc2ccc(Oc3ccc(NC(=O)Nc4ccc(C#N)cc4)cc3)cc2)cc1	-0.877% (active)	42.5%	61.8%	31.6%	18.9%	-33.4% (active)	26.9%	30.3%	-0.221% (active)	35.3%	0.451% (active)	54.4%	53.5%	83.2%	42.1%	23.7%	71%	37%	26.2%	32.1%
CC(C)(C)c1ccc(C(O)CCCN2CCC(C(O)(c3ccccc3)c3ccccc3)CC2)cc1 (stereo not given)	4.7% (active)	57.5%	53.8%	-79.5% (active)	-84.9% (active)	-74.6% (active)	-39.8% (active)	-97.4% (active)	-86.9% (active)	-75.7% (active)	-39.9% (active)	-78.5% (active)	-89.4% (active)	-97.8% (active)	-65.6% (active)	-69.7% (active)	-76.4% (active)	-78.2% (active)	-91.3% (active)	-73.7% (active)
CCCCc1nc(Cl)c(CO)n1Cc1ccc(-c2ccccc2-c2nn[nH]n2)cc1	106%	99.3%	97.1%	97.7%	108%	92.8%	105%	106%	96.6%	110%	105%	101%	99.1%	105%	115%	99.9%	100%	104%	101%	106%
Clc1cc(Cl)c(OCC#CI)cc1Cl	97.3%	43.1%	127%	108%	100%	18%	101%	98.9%	5.9% (active)	86.8%	69.5%	0.95% (active)	83.2%	-11.9% (active)	98.6%	101%	33.2%	-3.08% (active)	37.7%	42.1%
COc1ccc(C2CC(c3ccc(OC)c(OC)c3)=NN2C(=O)c2cc(OC)c(OC)c(OC)c2)cc1 (stereo not given)	46.6%	51.9%	37.7%	34.8%	6.07% (active)	-35.9% (active)	27.2%	26.7%	8.03% (active)	11.6%	28.3%	57.7%	12.6%	-21.4% (active)	54.7%	4.28% (active)	-14.5% (active)	66.3%	-11.8% (active)	32.8%
COC1CC2CCC(C)C(O)(O2)C(=O)C(=O)N2CCCCC2C(=O)OC(C(C)CC2CCC(O)C(OC)C2)CC(=O)C(C)C=C(C)C(O)C(OC)C(=O)C(C)CC(C)/C=C/C=C/C=C1C (stereo not given)	49.2%	48.6%	39.4%	51.3%	43.1%	42.7%	36.8%	43%	64.7%	42%	70.4%	21.1%	52.4%	20.4%	57.2%	16.6%	35.8%	50.8%	48.5%	46.2%
Cc1nn(-c2ccccc2)c2c1oc(=O)c1cc(Cl)ccc12	107%	96.3%	90.5%	91.6%	107%	113%	102%	100%	120%	169%	106%	106%	94%	116%	90.6%	109%	97.9%	99.7%	92.6%	99.4%
CCN1C2=C(SC(=S)C1=C1SC(C(=O)OC)=C(C(=O)OC)S1)SC(=Nc1ccc(OC)cc1)C2=O	-42.5% (active)	-66.7% (active)	48.4%	-13.7% (active)	-47.5% (active)	-15.2% (active)	17.7%	-64.6% (active)	-3.6% (active)	-46.1% (active)	7.47% (active)	-28% (active)	4.53% (active)	-87.7% (active)	1.48% (active)	2.33% (active)	-24.1% (active)	-55.1% (active)	-54.7% (active)	-20.7% (active)
O=C(NCCc1ccccc1)C1CCC(=O)N1Cc1ccc(Br)cc1 (stereo not given)	104%	95.1%	101%	93%	102%	67.1%	79.1%	105%	108%	109%	107%	96.7%	114%	106%	106%	106%	96%	79.9%	104%	108%
O=C(c1nn(-c2ccc(Cl)cc2)cc1O)n1nc(C(F)(F)F)cc1-c1ccccc1	32.8%	52.7%	-1.34% (active)	34.6%	34.9%	21.2%	47.4%	42.9%	7.24% (active)	49.2%	18.6%	107%	54.6%	55.1%	42.3%	-0.429% (active)	45.6%	53.3%	43.4%	30.2%
